# Reference: PubChem BioAssay (NCATS)
# Records with an inconclusive call do not appear. A number with no mark means an inactive call. Activity calls are given as the source filed them. Calls follow the shape of the dose curve; as a rule, active = well fitted cell-killing curve with a large enough effect; inconclusive = small, poorly fitted or top-dose-only effect; inactive = no such curve, though single readings can be large or run the other way.
# Assay: qHTS of pediatric cancer cell lines to identify multiple opportunities for drug repurposing: Primary screen for Rh41 cells (AID 1347108); also: nearly all actives have a fitted effect of over 70% in size;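 as to activity change, negative = cytotoxic: luminescence drop marks cytotoxic hits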
# Conditions: Rh41 rhabdomyosarcoma viability, CellTiter-Glo luminescence, 48 h; series mostly up to 46 µM; activity change, negative = cytotoxic: at the top concentration
# Description: Drug repurposing or repositioning has been offered as a strategy for drug development in oncology programs. This approach has special potential for childhood cancers and other rare or orphan diseases, where the expected return on new drug development has been a disincentive to pharmaceuticals. […] In this project we exploit the poly-pharmacology of drugs to discover new indications via phenotypic screening of a panel of 19 well-characterized cell lines derived from solid tumors seen in children and adolescents. The goal is to identify approved drugs with previously unrecognized anticancer properties that has the potential to reveal new mechanisms and biological processes involved in carcinogenesis or drug resistance. We employed a titration-based paradigm (quantitative high-throughput screening or qHTS), where all compounds were tested at multiple concentrations for their effect on cell viability. Concentration-response curves (CRCs) were derived directly from the primary screen, and both potency and efficacy values were used to identify compounds with robust bioactivity profiles. We screened the NIH Chemical Genomics Center (NCGC) Pharmaceutical Collection (NPC) and Mechanism Interrogation Plate (MIPE) small molecule collections of approved and investigational compounds against these cell lines; and measured metabolically active cells after 48 hours of compound treatment as a proxy for cell viability. […] Assay Submitter: Nathalia J. Martinez, National Center for Advancing Translational Sciences, National Institutes of Health, Rockville, MD, USA; email: natalia.martinez@nih.gov Shen, M et al. Quantitative high-throughput phenotypic screening of pediatric cancer cell lines identifies multiple opportunities for drug repurposing. Oncotarget 2017 Dec 19;9(4):4758-4772. PMID 29435139.
# The cells were obtained from University of North Carolina (UNC), Pediatric Preclinical Testing Program (PPT), and Coriell Institute (CI). qHTS cell viability assay: Cells were assayed in growth media at a density of 500-1,000 cells/well. Five microliters of cells were dispensed into 1,536-well, white, solid-bottom, TC-treated plates (Greiner Bio One) using a multidrop dispenser and incubated at 37 degrees C, 5% CO2, under a humidified atmosphere for 5 hours. Twenty-three nanoliters of compounds and controls (neutral control DMSO or positive control bortezomib at final concentration of 2.3 µM) were subsequently transferred by Kalypsys pintool. For primary screens, the MIPE collection was tested at 11-point dilutions (final concentrations range from 0.78 nM to 46 µM) and the NPC collection at 8-point dilutions (final concentrations range from 0.59 nM to 46 µM). Compounds tested in follow-up screens were assayed at 11-point dilutions. Cells were incubated for 48 hours, followed by addition of 3 µL of CellTiter-Glo (Promega). After a 15 min incubation at room temperature, samples were analyzed for luminescence intensity using a ViewLux High-throughput CCD imager equipped with clear filters.
# Potency is read from the fitted curve at half-maximal effect.
SMILES,"activity change, negative = cytotoxic [%]",Potency
OC[C@H]1O[C@@H](O[C@H]2[C@@H](O)[C@@](O)(CO)O[C@@H]2CO)[C@H](O)[C@@H](O)[C@@H]1O,7.61,
CCC(=O)N1CCN(c2ccc(-n3c(=O)ccc4cnc5ccc(-c6cnc7ccccc7c6)cc5c43)cc2C(F)(F)F)CC1,,0.0743 µM (active)
N#Cc1c(N(CC(=O)O)CC(=O)O)sc(C(=O)O)c1CC(=O)O,-0.997,
O=C1C(c2c(O)[nH]c3ccccc23)=Nc2ccccc21,29.6,
NC(=O)c1noc([C@H](CCCC2CCCCC2)CC(=O)NO)n1,,14.8 µM (active)
CC(C)[C@H](O)C(=O)N[C@@H](C)C(=O)N[C@@H]1C(=O)N(C)CCc2ccccc21,5.15,
CC[C@H](C)n1cc(C)c2c(C(=O)NCc3c(C)cc(C)[nH]c3=O)cc(-c3ccc(N4CCNCC4)nc3)cc21,,18.7 µM (active)
CN[C@@H]1[C@@H](O)[C@@H](O[C@@H]2[C@@H](O)[C@H](O[C@H]3O[C@H](CN)[C@@H](O)[C@H](O)[C@@H]3O)[C@@H](N)C[C@@H]2NC(=O)[C@@H](O)CN)OC[C@]1(C)O,26.4,
Nc1ccn([C@@H]2O[C@H](CO)[C@@H](O)[C@H]2O)c(=O)n1,-26.5,
C[C@]12CCC3=C4CCC(=O)C=C4CC[C@@H]3[C@H]1CC[C@@]2(O)CC#N,24.6,
c1cc(OCCN2CCCCC2)cc(-c2n[nH]c3ccc(-c4ncn[nH]4)cc23)c1,14.1,
CN1N=C(N)c2cn([C@@H]3O[C@H](COP(=O)(O)O)[C@@H](O)[C@@H]3O)c3ncnc1c23,,2.35 µM (active)
Cc1nn(Cc2ccccc2Cl)c(C)c1CN(C)CC(O)COc1ccc(Cl)cc1 (stereo not given),,18.7 µM (active)
Oc1ccc(C=Cc2cc(O)cc(O)c2)cc1,4.4,
CCN1CCC(n2cc(CNc3cc(Cl)c4ncc(C#N)c(Nc5ccc(F)c(Cl)c5)c4c3)nn2)CC1,,14.8 µM (active)
CO[C@H]1/C=C\O[C@@]2(C)Oc3c(C)c(O)c4c(O)c(c(C=NN5CCN(C6CCCC6)CC5)c(O)c4c3C2=O)NC(=O)C(C)=CC=C[C@H](C)[C@H](O)[C@@H](C)[C@@H](O)[C@@H](C)[C@H](OC(C)=O)[C@H]1C,,0.148 µM (active)
CC1(C)[C@H]2CC[C@]3(C)[C@@H](C(=O)C=C4[C@@H]5C[C@@](C)(C(=O)O)CC[C@]5(C)CC[C@]43C)[C@@]2(C)CC[C@@H]1O,7.1,
Cn1c(=O)c(-c2c(Cl)cccc2Cl)cc2cnc(Nc3cccc(C(=O)O)c3)nc21,-3.16,
CCC=CC[C@H]1C(=O)CC[C@@H]1CC(=O)OC,9.91,
CCOC(=O)[C@@H](N)CCC(=O)N[C@@H](CSCc1ccccc1)C(=O)N[C@@H](C(=O)OCC)c1ccccc1,7.31,

SMILES,"activity change, negative = cytotoxic [%]",Potency
CCC(=C(CC)c1ccc(O)cc1)c1ccc(O)cc1,3.72,
CNC1[C@H](O)C(O[C@@H]2C(O)C(O[C@H]3O[C@H]([C@@H](C)NC)CC[C@H]3N)[C@@H](N)C[C@H]2N)OC[C@]1(C)O (stereo not given in full),7.22,
Cc1cc2nc3c(=O)[nH]c(=O)nc-3n(CC(O)C(O)C(O)CO)c2cc1C (stereo not given),18,
O=C(NCCCCN1CCOCC1)c1cc2ccccc2o1,-0.266,
CN(CC=CC#CC(C)(C)C)Cc1cccc2ccccc12,27.9,
CC1(C)OC2CC3C4CC(F)C5=CC(=O)C=CC5(C)C4C(O)CC3(C)[C@]2(C(=O)CO)O1 (stereo not given in full),23.2,
Cc1cc(CS(=O)(=O)c2ccccc2)cc(OCc2ccc(CN3CCC[C@H]3CO)cc2)c1,,11.8 µM (active)
O=C(O)c1ccc(O)c2ncc(N3CCOCC3)cc12,,18.7 µM (active)
C[C@@]1(C(=O)Nc2ccc(F)nc2)CCCN1c1nc(Nc2cc(C3CC3)[nH]n2)c2cccn2n1,,0.0743 µM (active)
CC(NCCc1ccc(O)cc1)C(O)c1ccc(O)cc1 (stereo not given),16.5,
CC1CNc2c(cccc2S(=O)(=O)N[C@@H](CCCN=C(N)N)C(=O)N2CC[C@@H](C)C[C@@H]2C(=O)O)C1 (stereo not given in full),0.901,
CC1(C)C(N(O)C(=O)Nc2ccc(Cl)cc2)N(c2ccc(Cl)cc2)C(=O)N1CC(=O)NN=CC=Cc1ccc([N+](=O)[O-])o1 (stereo not given),,14.8 µM (active)
CCN1CCN(c2ccc(Nc3cc(N(C)C(=O)Nc4c(Cl)c(OC)cc(OC)c4Cl)ncn3)cc2)CC1,-28.8,
CC(=O)Nc1cccc(-n2c(=O)n(C3CC3)c(=O)c3c(Nc4ccc(I)cc4F)n(C)c(=O)c(C)c32)c1,-15.1,
CO[C@H]1/C=C\O[C@@]2(C)Oc3c(C)c(O)c4c(O)c(c5c(nc6cc(C)ccn65)c4c3C2=O)NC(=O)C(C)=CC=C[C@H](C)[C@H](O)[C@@H](C)[C@@H](O)[C@@H](C)[C@H](OC(C)=O)[C@H]1C,-16.4,
O=C(Nc1ncc(SCCN2CCCC2)s1)[C@]1(c2ccc(S(=O)(=O)C3CC3)cc2)C[C@@H]1C1CCCCC1,,18.7 µM (active)
Cc1cnc(-c2cc(N3CCN(C(=O)CCS(C)(=O)=O)CC3)ncc2Cl)c(C)c1,-4.76,
COc1c(C)c2c(c(O)c1CC=C(C)CCC(=O)OCCN1CCOCC1)C(=O)OC2,-8.42,
CCN1C[C@H](C)n2c(c(O)c3c(=O)n(Cc4ccc(F)c(Cl)c4)nc(C(=O)NC)c32)C1=O,8.09,
Nc1ccc(-c2ccc3ncc4ccc(=O)n(-c5cccc(C(F)(F)F)c5)c4c3c2)cn1,,0.0264 µM (active)
